Shown are actives, neighbours in structure and some others; about 2.4% of the full set was active somewhere.
Pol eta inh – qHTS for Inhibitors of Polymerase Eta | DNA polymerase eta (Homo sapiens), Q9Y253 | recombinant Pol eta, fluorescent DNA replication assay | Potency, µM (top dose mostly 114 µM), for inactives: at the highest dose activity change, negative = inhibition, hits mostly inhibitors | 390,000 compounds, 1.2% hits | AID 588591, 2011; note: % is set by controls: 0 for no effect and ±100 for the full control effect
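Pol eta at 10 nM preincubated with compounds 15 min at room temperature; reaction started with fluorescent substrate (50 nM final) and read kinetically at 0 and 10 min.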
POLK inh – qHTS for Inhibitors of Polymerase Kappa. DNA polymerase kappa (Homo sapiens), Q9UBT6. purified Pol kappa, fluorescent DNA synthesis assay, 10 min. Potency, µM (highest dose often 107 µM), without a hit: at the top dose activity, negative = inhibition, hits mostly inhibitors. 400,000 compounds, 0.53% hits; note: % is set by controls: 0 for no effect and ±100 for the full control effect
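Kinetic fluorescence readout at 0 and 10 min followed reaction start with substrate at 50 nM final. Beforehand, enzyme (10 nM Pol kappa) stood 15 min with compound at room temperature; buffer-only wells were negative controls.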
Pol beta inh – qHTS Assay for Inhibitors of DNA Polymerase Beta | 340,000 compounds, 1.3% hits | P06746 | AID 485314, 2010 | Potency, µM (doses to about 114 µM), for the others: at the top dose activity change, negative = inhibition, hits mostly inhibitors | Pol beta primer extension/strand displacement, fluorescence kinetic; note: % is set by controls: 0 for no effect and ±100 for the full control effect
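Pol beta (10 nM) was preincubated with compound for 15 min at room temperature. The reaction was then started with 50 nM substrate and read immediately and after a further 10 min at room temperature.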
Pol iota inh – qHTS for Inhibitors of Polymerase Iota | DNA polymerase iota (Homo sapiens), Q9UNA4 | Pol iota fluorescent replication assay, 10 min | Potency, µM (top dose mostly 115 µM), without a hit: at the top dose activity, negative = inhibition, usual class: inhibitors | 390,000 compounds, 1% hits | AID 588590, 2011
Target sequence (Q9UNA4 whole entry, looked up): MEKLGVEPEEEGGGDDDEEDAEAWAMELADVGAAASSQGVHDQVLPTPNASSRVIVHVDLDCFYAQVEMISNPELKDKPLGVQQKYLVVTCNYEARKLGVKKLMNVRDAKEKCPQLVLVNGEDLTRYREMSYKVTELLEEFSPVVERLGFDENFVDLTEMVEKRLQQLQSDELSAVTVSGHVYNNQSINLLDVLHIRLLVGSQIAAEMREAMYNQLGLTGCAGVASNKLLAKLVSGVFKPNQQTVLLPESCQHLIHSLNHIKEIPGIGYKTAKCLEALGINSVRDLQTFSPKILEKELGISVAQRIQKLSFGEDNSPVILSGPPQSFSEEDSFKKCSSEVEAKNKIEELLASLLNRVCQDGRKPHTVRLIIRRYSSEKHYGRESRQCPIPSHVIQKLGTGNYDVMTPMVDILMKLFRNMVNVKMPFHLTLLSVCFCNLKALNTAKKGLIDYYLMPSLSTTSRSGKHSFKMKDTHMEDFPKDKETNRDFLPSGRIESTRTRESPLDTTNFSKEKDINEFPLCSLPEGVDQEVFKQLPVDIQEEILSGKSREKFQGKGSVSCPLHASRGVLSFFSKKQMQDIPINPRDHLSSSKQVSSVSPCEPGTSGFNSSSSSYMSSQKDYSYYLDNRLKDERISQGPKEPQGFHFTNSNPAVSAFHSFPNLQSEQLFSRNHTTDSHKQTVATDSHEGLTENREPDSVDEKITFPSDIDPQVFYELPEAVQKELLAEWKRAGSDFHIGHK
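Pol iota at 10 nM preincubated 15 min with compounds at room temperature; reaction started with fluorescent substrate, 50 nM final. Fluorescence read kinetically at 0 and 10 min; buffer-only wells as negative control.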
FEN1 inhibitor – qHTS Assay for the Inhibitors of Human Flap endonuclease 1 (FEN1); 390,000 compounds, 0.35% hits; Potency, µM (series often up to 114 µM), without a hit: top-dose activity change, negative = inhibition, actives largely listed as inhibitors; Recombinant FEN1 flap cleavage, fluorescence, 15 min; note: % is set by controls: 0 for no effect and ±100 for the full control effect; nearly all actives have a fitted effect of over 65% in size
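Concentration–response screening of FEN1 (10 nM): 15 min compound preincubation at room temperature, reaction started with 50 nM substrate and read at 0 and 15 min. Corrected, normalized data were fitted by a four-parameter Hill equation.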
WRN helicase inh – qHTS for Inhibitors of WRN Helicase. Bifunctional 3'-5' exonuclease/ATP-dependent helicase WRN (Homo sapiens), Q14191. WRN helicase unwinding, fluorescent forked duplex, kinetic. Potency, µM (titrated, usually from 114 µM), for the others: at the top dose activity change, negative = inhibition, usual class: inhibitors. 360,000 compounds, 0.46% hits; note: % is set by controls: 0 for no effect and ±100 for the full control effect; nearly all actives have a fitted effect of over 55% in size
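WRN at 20 nM final preincubated with compound 15 min at room temperature; reaction started with 100 nM fluorophore/quencher forked duplex oligonucleotide and 2 mM ATP final. Unwinding followed kinetically by red fluorescence (ex 525, em 598 nm).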
Starred values were filed as active, the others as inactive; ? = inconclusive; / = no result given; ! = a repeat was not active; [ ] = another dose, or the depositor's remark. Calls come from the whole dose curve; as a rule, active = well fitted curve in the direction sought with a large enough effect; inconclusive = small, poorly fitted or top-dose-only effect, or another doubt; inactive = no such curve, though single readings can be large; an effect the other way counts as inactive or inconclusive. Potency is the fitted concentration of half-maximal effect.

SMILES | Pol eta inh | POLK inh | Pol beta inh | Pol iota inh | FEN1 inhibitor | WRN helicase inh
O=C1NC(=S)NC(=O)C1=Cc1c(Cl)cccc1Cl | -4% | -13% | / | 17% | 1% | 56µM*
CON(C)C(=O)Nc1ccc(Br)c(Cl)c1 | / | 16%[60.1 µM] | / | / | / | /
O=C1NC(=O)C(Nc2ccccc2)C(=O)N1 | 4% | -6% | / | 3.2µM* | 3% | 5%[11.6 µM]
Clc1ccccc1-c1cncnc1NCCc1cnc[nH]1 | / | 7%[60.1 µM] | / | / | / | /
ClC1=C(Cl)C(Cl)(C2(Cl)C(Cl)=C(Cl)C(Cl)=C2Cl)C(Cl)=C1Cl | / | 6.7µM* | / | / | / | /
COc1cc(/C=C/c2nc3ccccc3c(=O)n2-c2cccc(O)c2)ccc1O | ? | ? | ? | 18µM* | ? | ?
CN(C)c1ccc(C=C2C(=O)NC(=S)NC2=O)cc1[N+](=O)[O-] | 11% | -8% | ? | 143% | -1% | ?
CN1CCc2cc3c(cc2[C@@H]1O)OCO3 | / | -4%[12 µM] | / | / | / | /
O=C1C(=O)C(Cl)=C(Cl)C(Cl)=C1Cl | / | / | / | / | / | 40µM*
NCCCC[C@H](NC(=O)[C@H](Cc1ccccc1)NC(=O)[C@H](CCCN=C(N)N)NC(=O)[C@@H](N)Cc1ccc(O)cc1)C(N)=O | / | 6%[19.4 µM] | / | / | / | /
N.N.N.N.N.N.N.N.N.N.N.N.N.N.O.O.[Cl-].[Cl-].[Cl-].[Cl-].[Cl-].[Cl-].[Ru].[Ru].[Ru] | 25µM* | / | 5.6µM* | 8.9µM* | / | /
COc1ccc(CN2C(=O)NC(=O)/C(=C/c3ccc(OC)c(OC)c3OC)C2=O)cc1 | -9% | -5% | 20% | 34% | -15% | ?
N#CN=C1SCCN1Cc1ccc(Cl)nc1 | / | 14%[60.1 µM] | / | / | / | /
Cc1ccc2nc3sc(=O)sc3nc2c1 | / | 6%[60.1 µM] | / | / | / | /
N#CC(C#N)=Cc1ccc(O)c(O)c1 | 7.9µM*! | 11µM*! | -12%[57.1 µM] | ? | 4% | -4%
CN(C)[C@H]1C(=O)C(C(N)=O)=C(O)[C@]2(O)C(=O)C3=C(O)c4c(O)cccc4[C@@](C)(O)[C@H]3C[C@@H]12 | / | -8%[12 µM] | / | / | / | /
COc1cc2c(cc1OC)[C@@H]1C(=O)c3ccc(OC)c(CC=C(C)C)c3OC1CO2 (stereo not given in full) | / | -17%[60.1 µM] | / | / | / | /
N#CC(=Cc1ccc(O)c(O)c1)C(N)=S | 3.2µM* | / | 2.8µM* | 6.3µM* | / | /
COc1cc2c3c(c1OC)-c1cc(O)ccc1CC3NCC2 (stereo not given) | -4% | -12% | -24% | -14% | 0% | 0%
CN1Cc2c(ccc3c2OCO3)[C@@H]2[C@@H](O)Cc3cc4c(cc3[C@@H]21)OCO4 | / | -8%[12 µM] | / | / | / | /
CN(C)[C@@H]1C(=O)C(C(N)=O)=C(O)[C@@]2(O)C(=O)C3=C(O)c4c(O)ccc(Cl)c4[C@@](C)(O)C3C[C@@H]12 (stereo not given in full) | -13% | 79µM* | ? | ? | 45µM* | -9%[57.1 µM]
CC(Cc1ccc(OCC(=O)O)cc1)NCC(O)c1cccc(Cl)c1 (stereo not given) | -4%[57.1 µM] | -4%[60.1 µM] | 12%[57.1 µM] | 12%[58.9 µM] | / | /
COc1cc(/C=C/c2nc3ccccc3c(=O)n2-c2ccccc2O)ccc1O | -25% | -5% | -5% | 118% | -15% | -11%
CCOC(=O)c1cc(C)sc1/N=C/C1C(=O)NC(=S)NC1=O | 12% | -26% | -18% | ? | -9% | 50µM*
COc1ccc2c(c1OC)C(=O)OC2c1c(O)n(C2CCCCC2)c(=O)[nH]c1=O (stereo not given) | -10% | -22% | 17% | 25µM* | -2% | -19%
SMILES | Pol eta inh | POLK inh | Pol beta inh | Pol iota inh | FEN1 inhibitor | WRN helicase inh
COc1cc2c(cc1OC)-c1c(OC)c(OC)cc3c1[C@H](C2)[N+](C)(C)CC3 | -1% | -35% | 50µM* | ? | -22% | -7%
CN1C(=O)C(=Cc2ccccc2Oc2ccc(Cl)c(F)c2)C(=O)N(C)C1=O | ? | -17% | 19% | -4% | -2% | 50µM*
COc1cc(/C=C2\C(=O)NC(=O)N(c3ccccc3)C2=O)cc(OC)c1OC | 6% | -2% | 3% | 6% | 0% | 50µM*
NCC[C@H](NC(=O)[C@@H](N)CCCN=C(N)N[N+](=O)[O-])C(N)=O | / | 16%[60.1 µM] | / | / | / | /
CCCC[C@@H](C)[C@@H](OC(=O)C[C@@H](CC(=O)O)C(=O)O)[C@H](C[C@@H](C)C[C@H](O)CCCC[C@@H](O)C[C@H](O)[C@H](C)N)OC(=O)C[C@H](CC(=O)O)C(=O)O | / | 5%[19.4 µM] | / | / | / | /
Cn1cccc1/C=C1/C(=O)NC(=O)N(Cc2ccc(F)cc2)C1=O | 79µM* | 71µM* | 1% | 40µM* | -6% | ?
CN1CCc2cc3c(c4c2C1Cc1ccccc1-4)OCO3 (stereo not given) | 3% | -2% | 16µM* | ? | ? | -1%[11.6 µM]
COc1cc(C=C(C#N)C#N)cc(O)c1O | 11µM* | / | -11%[57.1 µM] | ? | / | /
Cc1ccc(NC2C(=O)NC(=O)NC2=O)cc1 | 79µM* | -15% | / | 0.71µM* | -1% | -18%
C#CCN1C(C)=C(C(=O)CCO)[C@@H](c2cccc(-n3oo3)c2)C(C(=O)OC)=C1C | / | -11%[19.4 µM] | / | / | / | /
O=C1NC(=O)C(=Cc2ccccc2Oc2ccc(F)cc2)C(=O)N1 | -11% | 5% | 7% | 111% | 0% | 32µM*
O=C1NC(=O)C(=Cc2csc3ccccc23)C(=O)N1 | 8% | -3% | 11% | ? | ? | -18%
CN(C)C1C(=O)C(C(N)=O)=C(O)C2(O)C(=O)C3=C(O)c4c(O)cccc4C(C)(O)C3CC12 (stereo not given) | -7% | ? | 3.2µM* | ? | ? | -3%
COC1=C(C)C(=O)c2c(c(COC(N)=O)c3n2C[C@@H]2[C@@H]3N2C)C1=O (stereo not given in full) | / | ? | / | 56µM* | -24% | /
O=C1NC(=S)NC(=O)C1=Cc1ccc(Br)s1 | 22µM* | ? | 9% | ? | ? | ?
CCOC(=O)c1c(/N=C/C2C(=O)NC(=S)NC2=O)sc2c1CCC2 | 1% | -23% | 1% | 41% | -22% | 56µM*
O=Cc1c(C(=O)O)n(Cc2ccc(Cl)cc2)c2ccccc12 | 50µM* | -16% | ? | ? | 4% | -19%
O=C1NC(=O)C(=Cc2ccc(-c3ccccc3[N+](=O)[O-])o2)C(=O)N1 | -12% | -15% | 4% | ? | ? | ?
O=C1NC(=S)NC(=O)C1c1ccccc1 | -5% | -7% | / | 8% | -11% | -6%
Cc1ccc(C)c(NC(=O)c2cc[n+](C)cc2)c1 | 2% | -8% | 45% | 106% | 0% | -32%
O=c1c2ccccc2nc(/C=C/c2ccc(O)c(O)c2)n1-c1ccccc1 | 18µM* | -19% | ? | ? | -13% | -9%[11.6 µM]

Assay outcomes as filed in PubChem BioAssay.
